Test results from PubChem BioAssay (Tox21).
Values joined by “and” are separate entries in the source; they are usually repeats but may differ in a detail not shown here. Equal entries are not always repeated. Records with an inconclusive call do not appear. A call without a number means that no potency is given here. Values without a mark were called inactive. Active and inactive are the calls of the source. Calls come from the whole dose curve; as a rule, active = well fitted cell-killing curve with a large enough effect in the repeat runs; inconclusive = weak or mixed curves, or effect the other way; inactive = flat fitted curve, though single readings scatter.

Key:
[1] = cAMP Responsive Elements (CRE) small molecule antagonists, cell-based qHTS assay: qHTS cell viability counter screen (AID 2060913); conditions: CRE-bla HEK293T viability, CellTiter-Glo luminescence, 5 h; series mostly up to 92.4 µM; note: nearly all actives have a fitted effect of over 40% in size
Method in brief: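 HEK293T CRE-bla, 2,000 cells/well, 18 h preincubation; cpd in DMSO + NKH477 0.25 uM final, 3 h 37 C/5% CO2; LiveBLAzer 2 h RT, then CellTiter-Glo 30 min RT, luminescence.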

[2] = cAMP Responsive Elements (CRE) small molecule agonists, cell-based qHTS assay: qHTS cell viability counter screen (AID 2060914); conditions: CRE-bla HEK293T viability, CellTiter-Glo luminescence, 5 h; series mostly up to 92.4 µM; note: nearly all actives have a fitted effect of over 50% in size
Method in brief: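 In the same wells as the reporter read, viability of CRE-bla HEK 293T cells was quantified by CellTiter-Glo luminescence after a 3 h compound exposure.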
Potency is the fitted concentration of half-maximal effect.

SMILES | Potency [1] | Potency [2] | viability change, negative = cytotoxic [1] | activity change, negative = cytotoxicity [2]
O=C1c2ccccc2S(=O)(=O)N1CCCCN1CCN(c2ncccn2)CC1 | inactive | inactive | – | –
COCC(C)O (stereo not given) | inactive | inactive | – | –
Oc1ccccc1-c1nnco1 | inactive | inactive | – | –
CC(C=O)c1ccccc1 (stereo not given) | inactive | inactive | – | –
Oc1cccc(Nc2ccccc2)c1 | inactive | inactive | – | –
O=C(O)COCCN1CCN(C(c2ccccc2)c2ccc(Cl)cc2)CC1 (stereo not given) | inactive | inactive | – | –
CC(C)c1ccc(S(=O)(=O)O)cc1 | inactive | inactive | – | –
[O-][n+]1cccc(CO)c1 | inactive | inactive | – | –
CCCCCCCCC(CCCCCC)C(=O)O (stereo not given) | inactive | inactive | – | –
CN1C(CCl)Nc2cc(Cl)c(S(N)(=O)=O)cc2S1(=O)=O (stereo not given) | inactive | inactive | – | –
Nc1ccc(S(=O)(=O)Nc2ccccn2)cc1 | inactive | inactive | – | –
C1=C\CC/C=C\CC/1 | inactive | inactive | – | –
CCCCCCCCCCCCCCCCCBr | – | – | 1.85% [at 18.9 µM] | 1.37% [at 18.9 µM]
N#C[C@@H]1C[C@@H]2C[C@@H]2N1C(=O)[C@@H](N)C12CC3CC(CC(O)(C3)C1)C2 | inactive | inactive | – | –
CN1CCC(=C2c3ccccc3Sc3ccccc32)CC1 | inactive | inactive | – | –
Nc1ccc(Cl)cc1[N+](=O)[O-] | inactive | inactive | – | –
CCCCC(CC)COC(=O)CC#N (stereo not given) | inactive | inactive | – | –
COc1ccc2nc(N)sc2c1 | inactive | inactive | – | –
CCCCCCc1ccc(O)cc1O | inactive | inactive | – | –
CCc1cccc(CC)c1NC(=O)C(=O)O | inactive | inactive | – | –
Clc1ccc2c(Cl)ccnc2c1 | inactive | inactive | – | –
Nc1ccc(S(=O)(=O)c2ccc(N)cc2)cc1 | inactive | inactive | – | –
CCN(Cc1cccc(S(=O)(=O)O)c1)c1ccccc1 | inactive | inactive | – | –
CC(=O)c1ccccn1 | inactive | inactive | – | –
CCn1c2ccccc2c2cc([N+](=O)[O-])ccc21 | inactive | inactive | – | –
CCC(=O)OCc1ccccc1 | inactive | inactive | – | –
CC(C)C(=O)Nc1cccc(C2CN3CCSC3=N2)c1 (stereo not given) | inactive | inactive | – | –
CCN=c1cc2oc3cc(NCC)c(C)cc3c(-c3ccccc3C(=O)OCC)c-2cc1C | 68.3 µM (active) and 50.8 µM (active) | 68.3 µM (active) and 61.1 µM (active) | – | –

SMILES | Potency [1] | Potency [2] | viability change, negative = cytotoxic [1] | activity change, negative = cytotoxicity [2]
CC(=O)Nc1ccc(C(=O)CCl)cc1 | inactive | inactive | – | –
COc1ccc(OC)c(N=Nc2c(O)ccc3ccccc23)c1 | inactive | inactive | – | –
O=C(Cl)c1ccc([N+](=O)[O-])cc1 | inactive | inactive | – | –
CCC(=O)c1cccc(Cl)c1 | inactive | inactive | – | –
CC(=O)N[C@@H](CC(C)C)C(=O)O | inactive | inactive | – | –
OCCNCCO | inactive | inactive | – | –
C=C(C)C(=O)OCc1ccccc1 | inactive | inactive | – | –
COC(=O)c1ccc(C)cc1C1=NC(C)(C(C)C)C(=O)N1 (stereo not given) | inactive | inactive | – | –
C=CC[N+](C)(C)CC=C | inactive | inactive | – | –
Cc1ccc2oc(=O)ccc2c1 | inactive | inactive | – | –
CC(C)CCCCCCCOC(=O)CCCCC(=O)OCCCCCCCC(C)C | inactive | inactive | – | –
COC(=O)C1=C(C)NC(C)=C(C(=O)OC(C)(C)CN(C)CCC(c2ccccc2)c2ccccc2)C1c1cccc([N+](=O)[O-])c1 (stereo not given) | inactive | inactive | – | –
NCCNCCNCCN | inactive | inactive | – | –
CCOC(=O)[C@H](O)[C@@H](O)C(=O)OCC | inactive | inactive | – | –
Cc1cc(C)c(NC(=O)CN(CC(=O)O)CC(=O)O)c(C)c1Br | inactive | inactive | – | –
CCC(=O)OC | inactive | inactive | – | –
O=C(O)COc1nn(Cc2ccccc2)c2ccccc12 | inactive | inactive | – | –
C1CCN(CN2CCCCC2)CC1 | inactive | inactive | – | –
C=CC(C)(O)CC/C=C(/C)CCC=C(C)C (stereo not given) | inactive | inactive | – | –
O=C1[C@H](CC[C@H](O)c2ccc(F)cc2)[C@@H](c2ccc(O)cc2)N1c1ccc(F)cc1 | inactive | inactive | – | –
CS(=O)(=O)Nc1ccc([N+](=O)[O-])cc1Oc1ccccc1 | inactive | inactive | – | –
CC1(C)CC(=O)CC(C)(C)N1 | inactive | inactive | – | –
Cc1ccc(S(=O)(=O)O)c(C)c1 | inactive | inactive | – | –
OCC(F)(F)F | inactive | inactive | – | –
CCc1cccc(CC)c1 | inactive | inactive | – | –
O=c1c(O)c(-c2ccc(O)c(O)c2)oc2cc(O)cc(O)c12 | inactive | inactive | – | –
C1C2OC2C2C1C1CC2C2OC12 (stereo not given) | inactive | inactive | – | –
